Active and inactive are the calls of the source.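 The calls were made as follows: active = peak TRPC4 channel inhibition over 30% at some tested dose, plus a fitted dose response curve; inactive = no inhibition at any dose, or no curve fitted.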

The target of this assay is Short transient receptor potential channel 4 (Mus musculus) (UniProt Q9QUQ5). The assay is described as follows: TRPC4 channel inhibition, specificity check, SAR follow-up, selectivity assay for TRPC6 selective inhibitor project, cell-based, HEK293 TRPC4/mu-opioid, concentration-response (AID 504554). Conditions: DAMGO-evoked Fluo-4 calcium ratio; series mostly up to 6.67 µM.
Sequence of Short transient receptor potential channel 4 (Mus musculus) (Q9QUQ5 whole entry, looked up): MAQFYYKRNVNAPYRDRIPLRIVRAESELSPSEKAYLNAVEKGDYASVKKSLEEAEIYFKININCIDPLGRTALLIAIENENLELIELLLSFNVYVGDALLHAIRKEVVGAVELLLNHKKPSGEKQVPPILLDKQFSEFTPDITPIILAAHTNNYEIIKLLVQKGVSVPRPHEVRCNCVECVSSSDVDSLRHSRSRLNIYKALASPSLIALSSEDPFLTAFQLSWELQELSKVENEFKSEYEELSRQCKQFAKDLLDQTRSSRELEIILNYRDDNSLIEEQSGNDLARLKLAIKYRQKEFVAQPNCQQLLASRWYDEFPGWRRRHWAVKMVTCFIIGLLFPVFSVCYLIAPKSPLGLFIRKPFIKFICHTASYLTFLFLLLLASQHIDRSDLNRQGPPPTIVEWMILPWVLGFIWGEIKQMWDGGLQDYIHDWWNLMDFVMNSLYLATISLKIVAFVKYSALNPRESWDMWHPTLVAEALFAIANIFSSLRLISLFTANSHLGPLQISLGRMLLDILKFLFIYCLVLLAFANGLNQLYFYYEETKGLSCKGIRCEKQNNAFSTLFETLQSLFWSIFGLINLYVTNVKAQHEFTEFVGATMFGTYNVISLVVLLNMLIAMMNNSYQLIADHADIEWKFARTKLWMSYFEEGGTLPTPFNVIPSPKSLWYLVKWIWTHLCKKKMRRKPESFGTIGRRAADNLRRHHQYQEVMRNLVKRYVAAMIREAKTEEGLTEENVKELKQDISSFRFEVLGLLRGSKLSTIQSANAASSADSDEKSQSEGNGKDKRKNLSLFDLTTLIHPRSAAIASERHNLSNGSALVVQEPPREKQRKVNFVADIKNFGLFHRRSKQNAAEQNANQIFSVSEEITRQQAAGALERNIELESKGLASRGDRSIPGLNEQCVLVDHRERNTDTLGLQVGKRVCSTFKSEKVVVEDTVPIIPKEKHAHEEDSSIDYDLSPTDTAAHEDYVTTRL
`COc1ccc(OC)c(CNc2ccc3c(c2)ncn3C(C)(C)C)c1`: the result was inactive.

Regarding `CC(C)(C)n1cnc2cc(NCc3ccccc3Cl)ccc21`, the outcome was inactive.

On to `CC(=O)Nc1ccc2c(c1)ncn2C(C)(C)C`, for which the result was inactive.

Consider `CC(C)(C)n1cnc2cc(NCc3ccco3)ccc21`, for which the result was inactive.

In the case of `COc1cccc(CNc2ccc3c(c2)ncn3C)c1OC`, the result was inactive.

`CC(C)(C)n1cnc2cc(NC(=O)c3ccc(Cl)cc3)ccc21`: the outcome was inactive.

As for `CC(C)c1ccc(CNc2ccc3c(c2)ncn3C(C)(C)C)cc1`, the result was inactive.

`CCCC(=O)Nc1ccc2c(c1)ncn2C(C)(C)C`: the outcome was inactive.

Take `CC(C)(C)n1cnc2cc(NC(=O)c3ccccc3)ccc21`: the result was inactive.

On to `CCOc1ccc(CNc2ccc3c(c2)ncn3C(C)(C)C)cc1`, for which the outcome was inactive.

Take `CC(C)(C)n1cnc2cc(NCc3ccc(Cl)cc3Cl)ccc21`: the outcome was inactive.

Regarding `CCc1ccc(CNc2ccc3c(c2)ncn3C(C)(C)C)cc1`, the outcome was inactive.

Take `CC(C)(C)n1cnc2cc(NCc3ccccc3O)ccc21`: the result was inactive.

`CCN(CC)c1ccc(CNc2ccc3c(c2)ncn3C(C)(C)C)cc1`: the result was inactive.

Consider `CC(C)(C)n1cnc2cc(NCc3cccs3)ccc21`, for which the result was inactive.

Take `COc1ccc(CNc2ccc3c(c2)ncn3C(C)(C)C)c(OC)c1`: the result was inactive.

Turning to `CC(C)(C)n1cnc2cc(NCc3cccc4ccccc34)ccc21`, the result was inactive.

For `COc1ccc(CNc2ccc3c(c2)ncn3C(C)(C)C)cc1OC`, the outcome was inactive.

On to `CCOc1ccc(CNc2ccc3c(c2)ncn3C)cc1`, for which the outcome was inactive.

As to `Cc1ccc(CNc2ccc3c(c2)ncn3C(C)(C)C)cc1`, the outcome was inactive.

Turning to `COc1cccc(CNc2ccc3c(c2)ncn3C(C)(C)C)c1OC`, the result was inactive.

For the compound `CC(C)(C)n1cnc2cc(NCc3ccc(Br)cc3)ccc21`, the outcome was inactive.

On to `CCC(=O)Nc1ccc2c(c1)ncn2C(C)(C)C`, for which the outcome was inactive.

Turning to `CCOc1ccccc1CNc1ccc2c(c1)ncn2C(C)(C)C`, the result was inactive.

As for `CC(C)(C)n1cnc2cc(NC(=O)c3cccs3)ccc21`, the outcome was inactive.

In the case of `CC(C)(C)n1cnc2cc(NCc3cccc(Br)c3)ccc21`, the outcome was inactive.

Take `COc1cc(C(=O)Nc2ccc3c(c2)ncn3C(C)(C)C)cc(OC)c1OC`: the outcome was inactive.

Regarding `CN(C)c1ccc(CNc2ccc3c(c2)ncn3C(C)(C)C)cc1`, the outcome was inactive.

Turning to `COc1ccc(CNc2ccc3c(c2)ncn3-c2ccccc2)cc1`, the outcome was inactive.

Turning to `CCOc1ccc(CNc2ccc3c(c2)ncn3-c2ccccc2)cc1`, the outcome was inactive.

With `COc1ccccc1CNc1ccc2c(c1)ncn2C(C)(C)C`, the result was inactive.

With `COc1ccc(CNc2ccc3c(c2)ncn3C(C)(C)C)cc1`, the outcome was inactive.

These data come from PubChem BioAssay AID504554 (Johns Hopkins Ion Channel Center, 2011).
